In PubChem BioAssay AID1159580 (chemical genetic matrix, 2015):
Values joined by “and” are separate entries in the source; they are usually repeats but may differ in a detail not shown here. Equal values may be shown once. The whole screen tested about 5,500 compounds, of which about 2,000 (36%) were called active. Roughly 18% stayed inconclusive and do not appear here. No stated cut-off is given here; in the data, active means normalized growth mostly below about 0.91 (no sharp cut-off); inconclusive means no clear call, values can overlap the other calls; inactive means mostly above about 0.92. The list shows a part of the results.

Assay: chemical genetic growth profiling, strain panel (AID 1159580);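 further: tested at 20 µM; growth read once vehicle control cultures reached saturation at 30 °C; 1 = growth at the plate median or of vehicle wells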
Settings: S. cerevisiae deletion strains, growth OD

For CCCCOc1ccc(OCCCN2CCOCC2)cc1, which normalized growth (locus YAL013W, strain DEP1, stronger effect = lower value) is on record?
The normalized growth was 0.994 (inactive).

And the normalized growth (locus YAL021C, strain ccr4, stronger effect = lower value)?
The normalized growth was 0.829 (active).

What about the normalized growth (locus YAL026C, strain drs2, stronger effect = lower value) of the same compound?
The normalized growth was 0.0964 (active).

And the normalized growth (locus YAL030W, strain snc1, stronger effect = lower value)?
Its normalized growth is 0.988 (inactive).

What about the normalized growth (locus YBL061C, strain skt5, stronger effect = lower value) of the same compound?
Its normalized growth is 0.955 (inactive).

What about the normalized growth (locus YBR009C, strain hhf1, stronger effect = lower value) of the same compound?
The normalized growth was 0.96 (inactive).

What about the normalized growth (locus YBR021W, strain FUR4, stronger effect = lower value) of the same compound?
Its normalized growth is 1.16 [resistant] (active).

And the normalized growth (locus YBR023C, strain chs3, stronger effect = lower value)?
The normalized growth was 0.946 (inactive).

What about the normalized growth (locus YBR171W, strain sec66, stronger effect = lower value) of the same compound?
The normalized growth was 0.942 (inactive).

What about the normalized growth (locus YBR229C, strain ROT2, stronger effect = lower value) of the same compound?
Its normalized growth is 1 (inactive).

What about the normalized growth (locus YBR231C, strain swc5, stronger effect = lower value) of the same compound?
The normalized growth was 0.935 (inactive).

What about the normalized growth (locus YBR279W, strain paf1, stronger effect = lower value) of the same compound?
The normalized growth was 0.918 (active).

What about the normalized growth (locus YCL011C, strain gbp2, stronger effect = lower value) of the same compound?
Its normalized growth is 0.966 (inactive).

And the normalized growth (locus YCL016C, strain dcc1, stronger effect = lower value)?
Its normalized growth is 0.928 (inactive).

What about the normalized growth (locus YCL029C, strain bik1, stronger effect = lower value) of the same compound?
The normalized growth was 0.938 (inactive).

And the normalized growth (locus YCL069W, strain vba3, stronger effect = lower value)?
The normalized growth was 0.995 (inactive).

And the normalized growth (locus YCR088W, strain abp1, stronger effect = lower value)?
Its normalized growth is 0.997 (inactive).

And the normalized growth (locus YDL005C, strain med2, stronger effect = lower value)?
The normalized growth was 1 (inactive).

And the normalized growth (locus YDL035C, strain GPR1, stronger effect = lower value)?
The normalized growth was 0.855 (active).

What about the normalized growth (locus YDL040C, strain nat1, stronger effect = lower value) of the same compound?
Its normalized growth is 0.987 (inactive).

What about the normalized growth (locus YDL074C, strain BRE1, stronger effect = lower value) of the same compound?
The normalized growth was 0.841 (inactive).

What about the normalized growth (locus YDL101C, strain DUN1, stronger effect = lower value) of the same compound?
The normalized growth was 0.963 (inactive).

And the normalized growth (locus YDL134C, strain PPH21, stronger effect = lower value)?
The normalized growth was 0.823 (active).

And the normalized growth (locus YDL185W, strain tfp1, stronger effect = lower value)?
The normalized growth was 0.979 (inactive).

What about the normalized growth (locus YDL192W, strain arf1, stronger effect = lower value) of the same compound?
The normalized growth was 0.893 (active).

And the normalized growth (locus YDR001C, strain nth1, stronger effect = lower value)?
The normalized growth was 0.983 (inactive).

And the normalized growth (locus YDR069C, strain doa4, stronger effect = lower value)?
The normalized growth was 0.883 (active).

What about the normalized growth (locus YDR101C, strain arx1, stronger effect = lower value) of the same compound?
The normalized growth was 0.916 (active).

And the normalized growth (locus YDR137W, strain rgp1, stronger effect = lower value)?
Its normalized growth is 0.913 (inactive).

What about the normalized growth (locus YDR150W, strain NUM1, stronger effect = lower value) of the same compound?
The normalized growth was 0.984 (inactive).

And the normalized growth (locus YDR159W, strain sac3, stronger effect = lower value)?
The normalized growth was 0.943 (inactive).

What about the normalized growth (locus YDR162C, strain NBP2, stronger effect = lower value) of the same compound?
Its normalized growth is 0.952 (inactive).

And the normalized growth (locus YDR195W, strain ref2)?
Its normalized growth is 1.21 [resistant] (active).

What about the normalized growth (locus YDR297W, strain sur2, stronger effect = lower value) of the same compound?
Its normalized growth is 0.968 (inactive).

And the normalized growth (locus YDR318W, strain mcm21, stronger effect = lower value)?
Its normalized growth is 0.884 (active).

What about the normalized growth (locus YDR334W, strain swr1, stronger effect = lower value) of the same compound?
Its normalized growth is 0.947 (inactive).

What about the normalized growth (locus YDR335W, strain msn5, stronger effect = lower value) of the same compound?
The normalized growth was 0.904 (active).

What about the normalized growth (locus YDR388W, stronger effect = lower value) of the same compound?
The normalized growth was 0.9 (active).

And the normalized growth (locus YDR392W, strain spt3, stronger effect = lower value)?
The normalized growth was 0.868 (inactive).

What about the normalized growth (locus YDR502C, strain sam2, stronger effect = lower value) of the same compound?
Its normalized growth is 0.872 (active).

What about the normalized growth (locus YEL003W, strain gim4, stronger effect = lower value) of the same compound?
The normalized growth was 0.918 (inactive).

What about the normalized growth (locus YEL037C, strain rad23, stronger effect = lower value) of the same compound?
The normalized growth was 0.98 (inactive).

What about the normalized growth (locus YEL061C, strain CIN8 (second series), stronger effect = lower value) of the same compound?
The normalized growth was 0.973 (inactive).

What about the normalized growth (locus YEL061C, strain CIN8, stronger effect = lower value) of the same compound?
The normalized growth was 0.931 (inactive).

And the normalized growth (locus YER015W, strain faa2, stronger effect = lower value)?
Its normalized growth is 0.925 (active).

What about the normalized growth (locus YER016W, strain bim1, stronger effect = lower value) of the same compound?
Its normalized growth is 0.983 (inactive).

What about the normalized growth (locus YER110C, stronger effect = lower value) of the same compound?
Its normalized growth is 0.922 (inactive).

And the normalized growth (locus YER111C, strain swi4, stronger effect = lower value)?
Its normalized growth is 0.962 (inactive).

What about the normalized growth (locus YER155C, strain BEM2 (second series), stronger effect = lower value) of the same compound?
Its normalized growth is 0.407 (active).

And the normalized growth (locus YER155C, strain BEM2, stronger effect = lower value)?
Its normalized growth is 1.04 (inactive).

What about the normalized growth (locus YER167W, strain BCK2, stronger effect = lower value) of the same compound?
The normalized growth was 0.838 (active).

What about the normalized growth (locus YFR010W, strain ubp6, stronger effect = lower value) of the same compound?
Its normalized growth is 0.884 (active).

And the normalized growth (locus YGL078C, strain dbp3, stronger effect = lower value)?
The normalized growth was 0.966 (inactive).

What about the normalized growth (locus YGL086W, strain mad1, stronger effect = lower value) of the same compound?
Its normalized growth is 0.906 (active).

What about the normalized growth (locus YGL167C, strain pmr1, stronger effect = lower value) of the same compound?
Its normalized growth is 0.966 (inactive).

What about the normalized growth (locus YGL173C, strain kem1, stronger effect = lower value) of the same compound?
Its normalized growth is 0.929 (inactive).

And the normalized growth (locus YGL227W, strain vid30, stronger effect = lower value)?
The normalized growth was 0.966 (inactive).

What about the normalized growth (locus YGL240W, strain doc1, stronger effect = lower value) of the same compound?
The normalized growth was 0.965 (inactive).

What about the normalized growth (locus YGL248W, strain PDE1, stronger effect = lower value) of the same compound?
The normalized growth was 0.863 (active).

And the normalized growth (locus YGL253W, strain hxk2, stronger effect = lower value)?
Its normalized growth is 0.94 (inactive).

What about the normalized growth (locus YGR078C, strain PAC10, stronger effect = lower value) of the same compound?
Its normalized growth is 0.828 (active).

What about the normalized growth (locus YGR135W, strain pre9, stronger effect = lower value) of the same compound?
Its normalized growth is 0.784 (active).

And the normalized growth (locus YGR229C, strain SMI1, stronger effect = lower value)?
Its normalized growth is 0.598 (active).

What about the normalized growth (locus YGR252W, strain gcn5, stronger effect = lower value) of the same compound?
The normalized growth was 0.588 (active).

And the normalized growth (locus YHR013C, strain ard1, stronger effect = lower value)?
Its normalized growth is 0.799 (active).

What about the normalized growth (locus YHR027C, strain rpn1, stronger effect = lower value) of the same compound?
Its normalized growth is 0.953 (inactive).

What about the normalized growth (locus YHR030C, strain SLT2, stronger effect = lower value) of the same compound?
The normalized growth was 0.911 (active) and 0.965 (inactive).

What about the normalized growth (locus YHR079C, strain IRE1 (second series), stronger effect = lower value) of the same compound?
The normalized growth was 0.93 (inactive).

And the normalized growth (locus YHR079C, strain IRE1, stronger effect = lower value)?
The normalized growth was 0.979 (inactive).

And the normalized growth (locus YHR094C, strain hxt1, stronger effect = lower value)?
The normalized growth was 0.997 (inactive).

And the normalized growth (locus YHR129C, strain ARP1, stronger effect = lower value)?
Its normalized growth is 0.99 (inactive).

What about the normalized growth (locus YHR142W, strain chs7, stronger effect = lower value) of the same compound?
Its normalized growth is 0.817 (active).

What about the normalized growth (locus YHR200W, strain rpn10, stronger effect = lower value) of the same compound?
Its normalized growth is 0.961 (inactive).

And the normalized growth (locus YIL066C, strain RNR3, stronger effect = lower value)?
The normalized growth was 0.719 (active).

What about the normalized growth (locus YIL073C, strain SPO22, stronger effect = lower value) of the same compound?
The normalized growth was 0.804 (inactive).

What about the normalized growth (locus YIL125W, strain kgd1, stronger effect = lower value) of the same compound?
Its normalized growth is 1 (inactive).

What about the normalized growth (locus YIR030C, strain dcg1, stronger effect = lower value) of the same compound?
Its normalized growth is 0.976 (inactive).

What about the normalized growth (locus YJL092W, strain hpr5, stronger effect = lower value) of the same compound?
The normalized growth was 0.992 (inactive).

What about the normalized growth (locus YJL095W, strain BCK1 (second series), stronger effect = lower value) of the same compound?
Its normalized growth is 0.962 (inactive).

And the normalized growth (locus YJL095W, strain BCK1, stronger effect = lower value)?
Its normalized growth is 0.653 (active) and 0.972 (inactive).

What about the normalized growth (locus YJL115W, strain asf1, stronger effect = lower value) of the same compound?
The normalized growth was 0.954 (inactive).

What about the normalized growth (locus YJL129C, strain trk1, stronger effect = lower value) of the same compound?
The normalized growth was 0.805 (active).

And the normalized growth (locus YJL134W, strain LCB3, stronger effect = lower value)?
Its normalized growth is 0.999 (inactive).

And the normalized growth (locus YJL154C, strain vps35, stronger effect = lower value)?
The normalized growth was 0.995 (inactive).

And the normalized growth (locus YJL164C, strain tpk1, stronger effect = lower value)?
Its normalized growth is 0.918 (inactive).

What about the normalized growth (locus YJL166W, strain qcr8, stronger effect = lower value) of the same compound?
The normalized growth was 0.89 (active).

What about the normalized growth (locus YJL168C, strain set2, stronger effect = lower value) of the same compound?
Its normalized growth is 0.976 (inactive).

And the normalized growth (locus YJL187C, strain SWE1 (second series), stronger effect = lower value)?
The normalized growth was 0.855 (active).

What about the normalized growth (locus YJL187C, strain SWE1, stronger effect = lower value) of the same compound?
Its normalized growth is 0.957 (inactive).

And the normalized growth (locus YJR043C, strain POL32, stronger effect = lower value)?
The normalized growth was 0.934 (inactive).

And the normalized growth (locus YJR066W, strain TOR1, stronger effect = lower value)?
Its normalized growth is 0.884 (inactive).
